# Where “and” joins values, the source holds several entries; their conditions need not be identical. Identical values can stand only once. Calls of active or inactive are those of the source. Unless noted, how the calls were made is not given here.
# Legend:
# [1] = P. berghei load reduction in hepatocytes – cell-based, HepG2, luciferase luminescence, HepG2 viability, primary screen (AID 624349; in the data active means parasite load remaining mostly below about 12%, no sharp cut-off; inactive means mostly above about 10%;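 further: 100% = mean of DMSO negative control wells on the same plate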); conditions: P. berghei liver stage in HepG2, luciferase luminescence, concentration not given here; parasite load remaining: stronger effect = lower value; viability: measured here: HepG2 viability without parasites
# [2] = viability loss with induced miR-34 in A549 – imaging, A549 dox-inducible miR-34, nuclei and caspase counts, primary screen (AID 1347080;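 active means compounds whose cell count with miR-34 switched on is under 0.7 times the count with it off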); conditions: A549 miR-34 inducible, Hoechst nuclei count, 48 h
# [3] = chitosan synthesis blockers in C. neoformans – flow cytometry, Cibacron Brilliant Red staining (AID 1347148); conditions: Cryptococcus neoformans chitosan, stronger effect = lower value; at 10 µM unless noted;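 further: compound exposure lasted three days at 37 degrees C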
# [4] = liver-stage malaria parasite load reduction – cell-based, known kinase inhibitor set, luminescence, hepatoma host viability (AID 624392); conditions: Plasmodium liver stage in hepatoma cells, luciferase luminescence, concentration not given here; liver cell % of control: measured here: host liver cell viability; parasite % of control: stronger effect = lower value;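 further: infected cells incubated roughly two days before readout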
# [5] = compounds altering HSF1 focus formation in cells – imaging, Selleck Cancer Library (AID 1347162; in the data active means plate-normalised HSF1 focus index below about 0.46); conditions: human cells, HSF1 nuclear foci imaging, at 10 µM; SSMD: measured here: HSF1 foci SSMD mean; cell count: measured here: cell number; plate-normalised HSF1 focus index: stronger effect = lower value
# [6] = stronger effect = lower value, cell number ratio, induced over uninduced
# [7] = measured here: relative caspase fold change +Dox/-Dox
# [8] = measured here: total cells with miR-34 induction, stronger effect = lower value
# [9] = measured here: total cells without miR-34 induction
structure (smiles),measurement,setting,value
CC12CCC3c4ccc(OC(=O)c5ccccc5)cc4CCC3C1CCC2O (stereo not drawn),parasite load remaining,[1],35.5% (inactive)
same,viability,[1],95.7%
same,fold change,[2]; [6],0.833 (inactive)
same,fold change,[2]; [7],2.66
same,cell count,[2]; [8],9690
same,cell count,[2]; [9],11600
O=C(O)C1(O)C[C@H](O)C(O)[C@@H](O)C1 (stereo partly drawn),parasite load remaining,[1],88.4% (inactive)
same,viability,[1],72.5%
same,fold change,[2]; [6],0.922 (inactive)
same,fold change,[2]; [7],0.931
same,cell count,[2]; [8],8930
same,cell count,[2]; [9],9680
CCCCC[C@@H](O)/C=C/[C@H]1[C@H](C/C=C\CCCC(=O)O)[C@@H]2CO[C@H]1C2,fold fluorescence,[3],4.13 (inactive)
COc1ccc(CCCO[C@@H](Cn2ccnc2)c2ccc(OC)cc2)cc1,fold fluorescence,[3],7.02 [at 136.4 µM] (inactive)
CC1OC(O[C@H]2/C=C/C=C/C=C/C=C/C=C/C=C/C=C/[C@H](C)[C@@H](O)[C@@H](C)[C@H](C)OC(=O)CC(O)CC(O)CCC(O)C(O)CC(O)CC3(O)C[C@H](O)C(C(=O)O)C(C2)O3)C(O)[C@H](N)C1O (stereo partly drawn),parasite load remaining,[1],85.7% (inactive) and 73.7% (inactive)
same,viability,[1],73.8% and 92.4%
same,fold change,[2]; [6],0.94 (inactive)
same,fold change,[2]; [7],0.836
same,cell count,[2]; [8],10800
same,cell count,[2]; [9],11500
c1ccc(-c2[nH]ncc2-c2ccnc3ccccc23)nc1,parasite load remaining,[1],38% (inactive)
same,viability,[1],62.8%
same,liver cell % of control,[4],101%
same,parasite % of control,[4],63.9% (inactive)
same,fold change,[2]; [6],0.893 (inactive)
same,fold change,[2]; [7],0.903
same,cell count,[2]; [8],4970
same,cell count,[2]; [9],5570
CC[C@H](C)[C@H](N)C(=O)N[C@@H](CC(N)=O)C(=O)N[C@@H](CC(C)C)C(=O)N[C@@H](CCCCN)C(=O)N[C@@H](C)C(=O)N[C@@H](CC(C)C)C(=O)N[C@@H](C)C(=O)N[C@@H](C)C(=O)N[C@@H](CC(C)C)C(=O)N[C@@H](C)C(=O)N[C@@H](CCCCN)C(=O)N[C@@H](CCCCN)C(=O)N[C@H](C(=O)N[C@@H](CC(C)C)C(N)=O)[C@@H](C)CC,fold fluorescence,[3],3.8 [at 33.8 µM] (inactive)
C[C@H](N)C1CCC(C(=O)Nc2ccncc2)CC1 (stereo partly drawn),fold fluorescence,[3],2.94 [at 202.1 µM] (inactive)
CN(C)c1ccc(O)c2c1CC1CC3[C@@H](N(C)C)C(=O)C(C(N)=O)=C(O)[C@]3(O)C(=O)C1=C2O (stereo partly drawn),parasite load remaining,[1],53.7% (inactive)
same,viability,[1],42.6%
same,fold change,[2]; [6],0.679 (active)
same,fold change,[2]; [7],1.3
same,cell count,[2]; [8],3880
same,cell count,[2]; [9],5720
COC(=O)C1=C(C)NC(C)=C(C(=O)OCCN(C)Cc2ccccc2)[C@H]1c1cccc([N+](=O)[O-])c1,fold fluorescence,[3],4.49 [at 104.3 µM] (inactive)
COc1cc2c(cc1OC)-c1[nH]nc(Nc3cccc(F)c3)c1C2,parasite load remaining,[1],37% (inactive)
same,viability,[1],81.5%
same,fold change,[2]; [6],1.05 (inactive)
same,fold change,[2]; [7],1.72
same,cell count,[2]; [8],1160
same,cell count,[2]; [9],1100
OC[C@@H]1NC[C@H](O)[C@H](O)[C@H]1O,fold fluorescence,[3],8.15 [at 306.4 µM] (inactive)
CNS(=O)(=O)c1ccc(NC(=O)c2ccccc2C(=O)O)cc1 (tested in a mixture with another compound),parasite load remaining,[1],59.7% (inactive)
same,viability,[1],106%
same,fold change,[2]; [6],0.903 (inactive)
same,fold change,[2]; [7],3.2
same,cell count,[2]; [8],11500
same,cell count,[2]; [9],12700
CCCCC(C)(C)[C@@H](O)/C=C/[C@H]1[C@H](C/C=C\CCCC(=O)O)C(=O)C[C@@H]1O,fold fluorescence,[3],4.79 (inactive)
CCCCC[C@@H](O)/C=C/[C@H]1[C@H](C/C=C\CCCC(=O)O)[C@@H](O)C[C@@H]1O,fold fluorescence,[3],4.53 (inactive)
COc1cc2c3cc1Oc1c(OC)c(OC)cc4c1[C@H](Cc1ccc(OC(=O)c5ccc([N+](=O)[O-])cc5)c(c1)Oc1ccc(cc1)C[C@H]3N(C)CC2)N(C)CC4,fold fluorescence,[3],5.83 [at 66 µM] (inactive)
CCC(C)N1CCC2(CC1)N=c1c(c3c4c5c(C)c(O)c3c(O)c1=NC(=O)/C(C)=C/C=C/[C@H](C)[C@H](O)[C@@H](C)[C@@H](O)[C@@H](C)[C@H](OC(C)=O)[C@H](C)[C@@H](OC)/C=C/O[C@@](C)(O5)C4=O)N2 (stereo partly drawn),parasite load remaining,[1],81.4% (inactive)
same,viability,[1],74.8%
same,fold change,[2]; [6],0.966 (inactive)
same,fold change,[2]; [7],0.766
same,cell count,[2]; [8],8510
same,cell count,[2]; [9],8810
O=C(NC[C@H]1CCCCN1)c1cc(OCC(F)(F)F)ccc1OCC(F)(F)F,fold fluorescence,[3],6.98 [at 120.7 µM] (inactive)
CC(C)=CCC(O)C1=CC(=O)c2c(O)ccc(O)c2C1=O (stereo not drawn),fold fluorescence,[3],6.4 [at 173.4 µM] (inactive)
CC1(COc2ccc(C[C@@H]3SC(=O)NC3=O)cc2)CCCCC1,fold fluorescence,[3],5.39 (inactive)
N#Cc1cc2c(OC[C@@H](O)CN3CCN(C(c4ccccc4)c4ccccc4)CC3)cccc2[nH]1,fold fluorescence,[3],3.58 [at 107.2 µM] (inactive)
CCC1OC(=O)[C@H](C)C(=O)[C@H](C)[C@@H](OC2O[C@H](C)C[C@H](N(C)C)[C@H]2O)[C@](C)(OC)C[C@@H](C)C(=O)[C@H](C)[C@H]2N(CCCCn3cnc(-c4cccnc4)c3)C(=O)OC12C (stereo partly drawn),parasite load remaining,[1],141% (inactive) and 312% (inactive)
same,viability,[1],91.8% and 96.9%
same,fold change,[2]; [6],0.904 (inactive)
same,fold change,[2]; [7],2.11
same,cell count,[2]; [8],11200
same,cell count,[2]; [9],12400
CC(C)CC(=O)N[C@H](C(=O)NC(C(=O)NC(CC(C)C)[C@@H](O)CC(=O)N[C@@H](C)C(=O)N[C@@H](CC(C)C)[C@@H](O)CC(=O)O)C(C)C)C(C)C (stereo partly drawn),parasite load remaining,[1],20.9% (inactive)
same,viability,[1],180%
same,fold change,[2]; [6],0.937 (inactive)
same,fold change,[2]; [7],3.28
same,cell count,[2]; [8],12400
same,cell count,[2]; [9],13300
CC(C)[N+]1(C)[C@@H]2CC[C@@H]1CC(OC(=O)C(CO)c1ccccc1)C2 (stereo partly drawn),parasite load remaining,[1],92% (inactive)
same,viability,[1],107%
same,fold change,[2]; [6],0.845 (inactive)
same,fold change,[2]; [7],1.32
same,cell count,[2]; [8],9220
same,cell count,[2]; [9],10900
COC(=O)[C@@H]1CC(=O)O[C@H](C)C/C=C/C=C/[C@H](O)[C@H](C)C[C@H](CC=O)[C@H](OC2O[C@H](C)[C@@H](OC3C[C@@](C)(O)[C@@H](OC(=O)CC(C)C)[C@H](C)O3)[C@H](N(C)C)[C@H]2O)[C@H]1OC (stereo partly drawn),parasite load remaining,[1],340% (inactive)
same,viability,[1],138%
same,fold change,[2]; [6],0.948 (inactive)
same,fold change,[2]; [7],3.35
same,cell count,[2]; [8],11900
same,cell count,[2]; [9],12600
CCCCCCCCCCCCCCCCCCOC[C@@H](COP(=O)([O-])OCC[N+](C)(C)C)OC,fold fluorescence,[3],5.31 (inactive)
c1ccc2c3c([nH]c2c1)[C@H]1C2CCC([C@@H]4CCCN[C@H]24)N1CC3 (stereo partly drawn),parasite load remaining,[1],89.2% (inactive)
same,viability,[1],93.6%
same,fold change,[2]; [6],0.865 (inactive)
same,fold change,[2]; [7],1.3
same,cell count,[2]; [8],7540
same,cell count,[2]; [9],8710
Nc1ncnc2c1ncn2[C@@H]1CCCO1,fold fluorescence,[3],2.55 [at 243.6 µM] (inactive)
CCC(NC(C)C)C(O)c1ccc(O)c2[nH]c(=O)ccc12 (stereo not drawn),parasite load remaining,[1],40.1% (inactive)
same,viability,[1],98.2%
same,fold change,[2]; [6],0.908 (inactive)
same,fold change,[2]; [7],1.47
same,cell count,[2]; [8],11700
same,cell count,[2]; [9],12900
CC[N+]1(C)[C@@H]2CC[C@H]1CC(OC(=O)[C@H]1CCC(C(=O)OC3C[C@H]4CC[C@@H](C3)[N+]4(C)CC)(c3ccccc3)c3ccccc31)C2 (stereo partly drawn),parasite load remaining,[1],96.6% (inactive)
same,viability,[1],101%
same,fold change,[2]; [6],0.889 (inactive)
same,fold change,[2]; [7],1.08
same,cell count,[2]; [8],9010
same,cell count,[2]; [9],10100
CO[C@H]1/C=C\C=C(/C)C(=O)NC2=CC(=O)C(NCCN(C)C)=C(C[C@@H](C)C[C@H](OC)[C@H](O)[C@@H](C)/C=C(\C)[C@@H]1OC(N)=O)C2=O,SSMD,[5],3.16
same,cell count,[5],7300
same,plate-normalised HSF1 focus index,[5],1.12 (inactive)
C[C@@](O)(C(=O)Nc1ccc(S(=O)(=O)c2ccccc2)cc1)C(F)(F)F,fold fluorescence,[3],5.17 [at 133.9 µM] (inactive)
COC(=O)C1=C(C)NC(C)=C(C(=O)OCCSc2ccccc2)[C@H]1C,fold fluorescence,[3],8.74 [at 138.3 µM] (inactive)
CCCCCCCCCCCCCCCCCCOC[C@@H](COP(=O)([O-])OCC[N+](C)(C)C)OC(C)=O,fold fluorescence,[3],3.94 (inactive)
